The target in test [1] is T1, GST-Nv-NF-kB (Ser allele) (Nematostella vectensis, UniProt A7UNT2 2-411).
T1 sequence: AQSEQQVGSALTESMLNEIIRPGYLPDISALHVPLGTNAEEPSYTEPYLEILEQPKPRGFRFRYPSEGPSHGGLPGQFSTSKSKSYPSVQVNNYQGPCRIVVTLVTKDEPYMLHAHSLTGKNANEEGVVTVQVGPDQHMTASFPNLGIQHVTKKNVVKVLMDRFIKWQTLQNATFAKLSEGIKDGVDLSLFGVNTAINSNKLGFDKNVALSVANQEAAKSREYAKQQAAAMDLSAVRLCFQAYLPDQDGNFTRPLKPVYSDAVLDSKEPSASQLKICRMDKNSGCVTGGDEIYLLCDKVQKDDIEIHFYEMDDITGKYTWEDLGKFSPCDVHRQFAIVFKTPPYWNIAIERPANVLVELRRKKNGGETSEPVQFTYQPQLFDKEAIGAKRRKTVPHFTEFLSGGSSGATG
As to the kind of experiment: protein-binding microarray (PBM); PBM: ~300 nM protein, 6 mM HEPES pH 7.8, 80 mM KCl, 0.5 mM EDTA, 0.5 mM EGTA, 6% glycerol, 35 ng/ul poly-dIdC, 1% milk, 1 h, room temperature; Ap Aiptasia and Nv Nematostella (sea anemones) / Co Capsaspora / Aq Amphimedon (sponge) / Dm Drosophila / Hu human; RHD is the Rel homology domain; high values mean tight binding. The note with it: dsDNA, one strand shown.

In another test the target is GST-Hu-p50 (Homo sapiens, UniProt P19838 7-356). The test is described as above. The note with it: dsDNA, one strand shown.
Chain of GST-Hu-p50 (P19838 7-356): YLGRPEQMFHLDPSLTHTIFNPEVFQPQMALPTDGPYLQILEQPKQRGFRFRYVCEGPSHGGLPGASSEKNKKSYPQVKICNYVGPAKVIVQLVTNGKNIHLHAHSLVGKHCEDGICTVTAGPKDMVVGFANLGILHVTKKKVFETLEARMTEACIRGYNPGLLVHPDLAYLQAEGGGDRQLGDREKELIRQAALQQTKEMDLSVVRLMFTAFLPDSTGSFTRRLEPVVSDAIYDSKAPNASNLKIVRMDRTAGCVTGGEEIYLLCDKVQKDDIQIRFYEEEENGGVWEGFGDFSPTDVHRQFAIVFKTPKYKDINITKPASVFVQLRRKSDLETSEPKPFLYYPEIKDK

Drawing on publication PMC5700166, this text covers binding signal for 14 sequences.

Turning to “CCGATTAACATCAAGGTAATTCCTGATGTTAATCGGGTCTTGATTCGCTTGACGCTGCTG”, the binding signal in test [1] was found to be 3.37 z-score; in the test with GST-Hu-p50 it was 2.4 z-score.

Turning to “CCGATTAACATCAGGAGATACCCTGATGTTAATCGGGTCTTGATTCGCTTGACGCTGCTG”, the binding signal came out at 1.65 z-score in test [1] and 2.58 z-score with GST-Hu-p50.

Take “CCGATTAACATCATAAAATCCCATGATGTTAATCGGGTCTTGATTCGCTTGACGCTGCTG”: the figures for the binding signal (in test [1]; with GST-Hu-p50) were 2.31 z-score and 3.45 z-score, respectively.

Regarding “CCGATTAACATCACGGGACCCCCTGATGTTAATCGGGTCTTGATTCGCTTGACGCTGCTG”, the binding signal in test [1] came out at 3.8 z-score; with GST-Hu-p50, 3.54 z-score.

In the case of “CCGATTAACATCAAAATTTCACCTGATGTTAATCGGGTCTTGATTCGCTTGACGCTGCTG”, the values for the binding signal (in test [1]; with GST-Hu-p50) were 3.88 z-score and 3.28 z-score, respectively.

With “CCGATTAACATCATTCGGGAAAATGATGTTAATCGGGTCTTGATTCGCTTGACGCTGCTG”, the binding signal was 4.94 z-score in test [1] and 3.03 z-score with GST-Hu-p50.

With “CCGATTAACATCAATCTACCCCCTGATGTTAATCGGGTCTTGATTCGCTTGACGCTGCTG”, the binding signal in test [1] stood at 4.13 z-score; with GST-Hu-p50, 4.39 z-score.

For “CCGATTAACATCAAAATTCCCGGTGATGTTAATCGGGTCTTGATTCGCTTGACGCTGCTG”, the binding signal in test [1] was 6.06 z-score; in the test with GST-Hu-p50, 4.89 z-score.

Turning to “CCGATTAACATCACCCCTCCCCGTGATGTTAATCGGGTCTTGATTCGCTTGACGCTGCTG”, the binding signal in test [1] amounted to 3.23 z-score; with GST-Hu-p50 it was 3.01 z-score.

“CCGATTAACATCAGGAGTACCCCTGATGTTAATCGGGTCTTGATTCGCTTGACGCTGCTG”: the binding signal stood at 2.31 z-score in test [1] and 2.81 z-score with GST-Hu-p50.

Consider “CCGATTAACATCAGGAACGTCCCTGATGTTAATCGGGTCTTGATTCGCTTGACGCTGCTG”, for which the binding signal in test [1] stood at 2.75 z-score; in the test with GST-Hu-p50, 2.12 z-score.

On to “CCGATTAACATCAGGAATATTCCTGATGTTAATCGGGTCTTGATTCGCTTGACGCTGCTG”, for which the binding signal was 1.09 z-score in test [1] and 1.36 z-score in the test with GST-Hu-p50.

On to “CCGATTAACATCAATACACCCCCTGATGTTAATCGGGTCTTGATTCGCTTGACGCTGCTG”, for which the binding signal (in test [1]; with GST-Hu-p50) was 4.34 z-score throughout.

With “CCGATTAACATCAACCACCCCCCTGATGTTAATCGGGTCTTGATTCGCTTGACGCTGCTG”, the binding signal in test [1] came to 3.31 z-score; in the test with GST-Hu-p50, 4.14 z-score.
